This is one part of a sample in which hits are shown more often than they occur.
Pf Dd2 growth = Plasmodium falciparum Dd2 growth inhibition. P. falciparum Dd2 growth, SYBR Green, 72 h. Potency, µM (doses to about 28.9 µM), for the others: top-dose activity, negative = inhibition, usual class: inhibitors. 4.3% of 120,000 active; active = well fitted inhibition curve with a large enough effect;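 also: plate controls were DMSO vehicle for no effect and reference drug for full effect; nearly all actives have a fitted effect of over 65% in size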
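Infected erythrocytes (Dd2, 0.3% parasitemia, 2.5% hematocrit final) are added to compound in RPMI-1640/Albumax II medium, grown 72 h at 37C in low oxygen, then lysed with saponin/Triton-X containing SYBR Green and read by fluorescence.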
* hit, by the source's call; i = inactive; [ ] = another dose, or the depositor's remark. Potency is read from the fitted curve at half-maximal effect.

SMILES	Pf Dd2 growth
O=C(c1ccccc1)N1CCC2(CC1)C(=NC1CCCCC1)NC(=O)N2c1cc(F)cc(F)c1	-9%
Cc1nc(C)c(C(=O)N2CCC3(CC2)CC(N2CCOCC2)CCO3)s1 (stereo not given)	39%
Cc1cnc(CCNC(=O)NC(C)(C)C)n1Cc1ccccc1	4µM*
CCC1(N2CCN(S(=O)(=O)c3cccc4cccnc34)CC2)CCN(C(=O)NC)C1 (stereo not given)	-2%
COc1ccc(CN2CC[C@H](c3nc4ccc(C)cc4[nH]3)C2)cc1	i
CCOc1ccccc1NC(=O)c1c(NC(=O)C(C)Oc2ccc(Cl)cc2)sc2c1CCCCC2 (stereo not given)	10µM*
COc1cccc(NC(=O)c2sc3nc(C)c(C(=O)Nc4ccc(C)cc4C)c(-c4ccc(C)o4)c3c2N)c1	11µM*
COCC(=O)N1CCC(Cc2nc(C3CCOCC3)no2)CC1	41%
CCOc1ccc(CNC(=O)c2nn(-c3ccc(OC)cc3)c(=O)c3c2c2ccccc2n3C)cc1	50%
COCCN1C(=O)c2ccccc2C(C(=O)Nc2ccc(C)cc2Cl)C12CCCC2 (stereo not given)	i
Cc1ccc(CN2CC[C@@H]3[C@H]2C(=O)NC[C@H](CCC(=O)N2CCCC2)N3C)cc1	-9%[44.1 µM]
COC(=O)[C@@H]1Cc2ncn(Cc3ccc(Cl)cc3)c2CN1S(=O)(=O)c1cccs1	-26%
COc1cccc(-c2ccc3c(N)c(C(=O)Nc4ccc(C)c(F)c4)sc3n2)c1	5%
c1ccc(-c2noc(-c3ccn4c(CN5CCOCC5)nnc4c3)n2)cc1	-6%
CC(=O)Nc1ccc(CN2CCN3C(=O)N(Cc4ccccc4)C[C@H]3C2)cc1	i
CN(C)C(=O)N1CCC(C(=O)N2CC(=O)N(C3CCCCC3)CC(OCc3ccncc3)C2)CC1 (stereo not given)	-30%
CCOc1ccc(NC(=O)c2c(NCc3sccc3C)sc3c2CCCCC3)cc1	11µM*
CC(Oc1ccccc1)C(=O)N1CCC(n2cc(-c3nc(C(C)C)no3)nn2)CC1 (stereo not given)	-21%
CC(NC(=O)c1cc2sccc2n1Cc1ccc(F)cc1)c1ccccc1 (stereo not given)	i
CCOc1ccccc1CNC(=O)[C@H]1CCC[C@H]1NC(=O)c1ccc(OC)cc1	11µM*
CC(=O)Nc1ccc(CN2CCC(N3CCOCC3=O)CC2)cc1	18%
Cc1cnn(CCC(=O)N2CCC3(CCOCC3)CC2)c1	-6%
COc1ccc(C(=O)N[C@@H]2CCC[C@@H]2C(=O)NCc2cc(OC)ccc2OC)cc1	-5%
Cc1cc(-c2cc3c(cn2)CN(Cc2ccc4[nH]ccc4c2)CCN3)ccn1	-19%[44.1 µM]
O=C(c1cccc2[nH]ccc12)N1CCCN(c2cc(-c3ccc(Cl)cc3)[nH]n2)CC1	-2%
SMILES	Pf Dd2 growth
Cc1nn(-c2ccc(F)cc2)c(Oc2cccc(F)c2)c1CCC(=O)N1CCSCC1	7.9µM*
C[C@]1(O)CCN(C(=O)Cc2ccc3c(c2)OCO3)C[C@@H]1O	-8%
O=C(Nc1cccc(Cl)c1)C1CCN(c2cc(C(F)(F)F)ncn2)CC1	-25%
Cc1cc(CN(C)C(=O)c2cc(COc3ccc4c(c3)OCO4)[nH]n2)on1	-10%
Cc1ccc(-c2nc3ncccn3c2Nc2ccc3c(c2)OCCO3)cc1	-21%
COc1ccc(CCc2nc3nccc(-c4ccncc4)n3n2)cc1OC	-11%
COc1ccc(NC(=O)c2sc3nc(C(F)(F)F)cc(C)c3c2N)cc1OC	-9%
O=C(O)Cn1nc(-c2ccncc2)nc1C1CCOC1 (stereo not given)	-4%
COCc1nc(C2CCCN(C(=O)c3sccc3C)C2)no1 (stereo not given)	i
O=C(NCC1(COc2cnccn2)C[C@@H](O)[C@@H](O)C1)C1CCOCC1 (stereo not given in full)	3%[44.1 µM]
CCC(=O)N1CCc2cc(Br)cc(S(=O)(=O)N3CCCC(C(=O)Nc4cccc(C)c4C)C3)c21 (stereo not given)	5µM*
O=C(CSc1nc2c(oc3ccccc32)c(=O)n1Cc1ccco1)Nc1ccccc1	i
Cc1nn(CCC#N)c(C)c1[C@@H]1C=C[C@@H](NCc2ccc(F)cc2)C1	-16%[44.1 µM]
COc1ccc(-c2noc(C(=O)O)c2[C@@H](C)NC(=O)Nc2ccccc2)cc1	13%[44.1 µM]
Cc1ccccc1C(=O)Nc1nnc(S(=O)(=O)N2c3ccccc3CC2C)s1 (stereo not given)	-12%
CC1=C[C@@H](CNC(=O)C2CC2)[C@H](C(C)C)C[C@H]1Cc1nc2ncccc2[nH]1	-6%[44.1 µM]
COc1ccc(N2CCN(C(CNC(=O)C(=O)NCc3cccnc3)c3cccnc3)CC2)cc1 (stereo not given)	-15%[0.594 µM]
CCC(=O)C1=C(c2ccc(F)cc2)N(C(=O)CC)n2cnnc2S1	4.5µM*
